Among the test systems are DU-145 prostate; K-562 leukemia; MALME-3M melanoma; MDA-MB-231 breast; RXF 393 renal; SF-268 CNS; SF-295 CNS; SF-539 CNS; UACC-257 melanoma; M14 melanoma; HCT-15 colon; HT29 colon; SNB-75 CNS; SNB-19 CNS; U251 CNS; PC-3 prostate; UACC-62 melanoma; LOX IMVI melanoma; SK-MEL-28 melanoma; SK-MEL-5 melanoma.
Holding throughout (experiment): NCI-60 one-dose screen, 48 h (100 = growth as untreated, 0 = no growth, -100 = all killed)
Holding throughout (details): 10 µM unless noted

Among the data in PubChem BioAssay (NCI) are growth values, retold here.

This is part of a sample that, as a whole, favours compounds with a hit. Of some 83,000 tested, about 20% had one in any assay.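 Step 1: grow cells in 96-well plates. Step 2: add test compound at a single concentration. Step 3: incubate 48 h. Step 4: record percent growth.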 Values without a mark were called inactive. Calls of active or inactive are those of the source. How the source made its calls: active means growth percent below 10; inactive means the rest.

Consider `Cc1cc(C)c2c(NC(=O)Nc3ccc(Cl)c(Cl)c3)n[nH]c2n1`, for which the growth is 105% in the test on DU-145 prostate; 91% in the test with K-562 leukemia; 90.4% in the test with MALME-3M melanoma; 104% with MDA-MB-231 breast; 105% in the test with RXF 393 renal; 103% in the test on SF-268 CNS. For the same compound, the growth was 93.4% with SF-295 CNS; 112% in the test on SF-539 CNS; 110% in the test on UACC-257 melanoma; 109% with M14 melanoma; 100% with HCT-15 colon; 96.9% with HT29 colon. For the same compound, the growth is 88.7% with SNB-75 CNS; 101% in the test on SNB-19 CNS; 102% in the test with U251 CNS; 103% with PC-3 prostate; 103% in the test with UACC-62 melanoma; 99.8% in the test on LOX IMVI melanoma. The growth in the test on SK-MEL-28 melanoma is 104%.

Consider `COc1cc2nccc(Oc3ccc(NC(=O)C4(C(=O)Nc5ccc(F)cc5)CC4)cc3)c2cc1O`, for which the growth in the test on DU-145 prostate is 77.7%; in the test with K-562 leukemia, 9.3% (active); in the test with MALME-3M melanoma, 64%; in the test with MDA-MB-231 breast, 71%; in the test on RXF 393 renal it was 58.5%; in the test with SF-268 CNS, 65.8%. Further, the growth with SF-295 CNS is 35.2%; with SF-539 CNS, 24.5%; in the test on UACC-257 melanoma, 71.5%; in the test with M14 melanoma, 49.5%; in the test on HCT-15 colon, 61.8%; in the test with HT29 colon, 95.1%. In addition, the growth in the test on SNB-75 CNS is 34%; with U251 CNS, 66%; with PC-3 prostate it was 57.1%; with SK-MEL-5 melanoma it was 66.4%; in the test on UACC-62 melanoma it was 34.8%; with LOX IMVI melanoma it was 39.8%.

With `CC(=O)Nc1nonc1-c1nc2ccccc2n1Cc1ccc(C(C)(C)C)cc1`, the growth was 79.9% in the test on DU-145 prostate; 30.2% in the test on K-562 leukemia; 90.5% in the test on MALME-3M melanoma; 92.8% in the test on MDA-MB-231 breast; 65.8% in the test on RXF 393 renal; 67.2% in the test on SF-268 CNS. Further, the growth in the test on SF-295 CNS was 79.6%; in the test on SF-539 CNS, 89%; with UACC-257 melanoma it was 92%; with M14 melanoma, 92%; in the test on HCT-15 colon, 90.4%; in the test on HT29 colon, 74.1%. The growth with SNB-75 CNS was 50.2%; in the test with SNB-19 CNS, 80.1%; in the test on U251 CNS, 75.7%; with PC-3 prostate, 28.6%; with SK-MEL-5 melanoma, 79.9%; in the test on UACC-62 melanoma, 81.6%. Moreover, the growth in the test on LOX IMVI melanoma was 63%; in the test with SK-MEL-28 melanoma, 101%.

For `CCCCc1n(Cc2ccc3ccccc3n2)cc[n+]1Cc1ccc2ccccc2n1`, the growth was 40.8% in the test with DU-145 prostate; 6.71% (active) with K-562 leukemia; -2.99% (active) in the test with MALME-3M melanoma; 9.88% (active) in the test on MDA-MB-231 breast; 20.8% in the test on RXF 393 renal; 19.9% with SF-268 CNS. The growth is 25.2% with SF-295 CNS; 16.3% with SF-539 CNS; -11.9% (active) in the test with UACC-257 melanoma; 17.1% in the test on M14 melanoma; 87.8% in the test on HCT-15 colon; 5.9% (active) in the test on HT29 colon. Moreover, the growth was 17.5% in the test on SNB-75 CNS; 10.4% with SNB-19 CNS; 11.6% in the test with U251 CNS; 16.2% in the test with PC-3 prostate; -6.58% (active) in the test on UACC-62 melanoma; -22.2% (active) in the test on LOX IMVI melanoma. In addition, in the test with SK-MEL-28 melanoma, the growth was 16.1%.

`Nc1nonc1-c1nc2ccccc2n1Cc1ccc(F)cc1`: the growth in the test on DU-145 prostate was 80.7%; in the test on K-562 leukemia it was 10.6%; in the test with MALME-3M melanoma, 46.2%; in the test on MDA-MB-231 breast it was 60%; in the test with RXF 393 renal, 37.8%; with SF-268 CNS, 66.3%. For the same compound, the growth was 68.5% in the test with SF-295 CNS; 49.9% in the test on SF-539 CNS; 75.4% with UACC-257 melanoma; 28.2% with M14 melanoma; 30.4% in the test with HCT-15 colon; 17.3% in the test with HT29 colon. Also, the growth was 32.4% in the test on SNB-75 CNS; 63.8% with SNB-19 CNS; 52.3% in the test with U251 CNS; 61.7% with PC-3 prostate; 48.8% in the test with UACC-62 melanoma; 49.1% with LOX IMVI melanoma. In addition, the growth in the test with SK-MEL-28 melanoma is 61.3%.

Consider `O=C(C(=O)c1cccnc1)c1cccnc1`, for which the growth with DU-145 prostate was 121%; in the test with K-562 leukemia, 110%; in the test with MALME-3M melanoma, 118%; in the test on MDA-MB-231 breast, 99.7%; with RXF 393 renal, 136%; in the test on SF-268 CNS, 95.8%. Moreover, the growth is 116% in the test on SF-295 CNS; 99.3% in the test with SF-539 CNS; 95% with UACC-257 melanoma; 96.3% with M14 melanoma; 120% with HCT-15 colon; 108% with HT29 colon. Further, the growth with SNB-75 CNS was 107%; in the test on SNB-19 CNS, 110%; with U251 CNS, 112%; with PC-3 prostate it was 107%; in the test with SK-MEL-5 melanoma, 105%; in the test on UACC-62 melanoma, 102%. The growth with LOX IMVI melanoma was 100%; in the test with SK-MEL-28 melanoma, 135%.

As to `O=C1/C(=C\c2cccn2Cc2ccc(Cl)cc2)c2ccccc2N1c1c(Cl)cccc1Cl`, the growth in the test on DU-145 prostate is 105%; in the test with K-562 leukemia, 75.6%; in the test on MALME-3M melanoma it was 79.5%; in the test with MDA-MB-231 breast it was 68.1%; in the test with RXF 393 renal, 78.3%; in the test with SF-268 CNS, 88.1%. Further, the growth in the test with SF-295 CNS was 87.7%; in the test with SF-539 CNS it was 88.8%; in the test on UACC-257 melanoma it was 93.1%; in the test with M14 melanoma, 101%; in the test with HCT-15 colon, 61.4%; with HT29 colon, 85.5%. Further, the growth with SNB-75 CNS was 82.2%; in the test with SNB-19 CNS, 87.8%; with U251 CNS it was 75.6%; with PC-3 prostate, 57.5%; in the test with SK-MEL-5 melanoma, 66.1%; with UACC-62 melanoma, 71.7%. For the same compound, the growth in the test with LOX IMVI melanoma is 91.9%; in the test with SK-MEL-28 melanoma it was 91%.

With `CNC(=O)c1ccccc1Sc1ccc2c(/C=C/c3ccccn3)n[nH]c2c1`, the growth in the test on DU-145 prostate is 47.5%; in the test on K-562 leukemia, 6.57% (active); with MALME-3M melanoma, 37.2%; with MDA-MB-231 breast, 39.7%; with RXF 393 renal, 2.21% (active); in the test with SF-268 CNS, 41.9%. The growth was 40% in the test with SF-295 CNS; 3.31% (active) in the test with SF-539 CNS; 31.5% with UACC-257 melanoma; 16.9% in the test with M14 melanoma; 33.9% with HCT-15 colon; 25.2% with HT29 colon. The growth with SNB-75 CNS was 26.3%; with SNB-19 CNS, 50.2%; in the test with U251 CNS it was 40.1%; in the test with PC-3 prostate, 28.1%; with SK-MEL-5 melanoma it was 11.2%; with UACC-62 melanoma it was 13%. The growth with LOX IMVI melanoma was 8.31% (active); in the test with SK-MEL-28 melanoma it was 40.7%.
